# Pf growth 96h = P. falciparum growth inhibition at 96 hour, primary screen for plastid delayed-death inhibitors | Potency, µM (titrated, usually from 28.7 µM), for inactives: at the highest dose activity change, negative = inhibition, usual class: inhibitors | actives 6.9% (n = 320,000) | AID 504834 | P. falciparum luciferase reporter growth, 96 h; further: potency means the concentration at half of the fitted maximal effect; on the % scale 0 is the no-effect control and ±100 the full control effect
#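 Two-generation exposure (96 h) targets delayed-death phenotype. Reporter parasites carrying integrated firefly luciferase, in red cells at 2% hematocrit and 0.05% parasitemia final, kept at 37 C, 5% CO2; luminescence loss indicates inhibition.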
# Cycloheximide cs = counter-screen for Shiga toxin inhibitors: cycloheximide protein synthesis inhibition; cell reporter, cycloheximide protein synthesis inhibition counterscreen; max response, %; actives 12% (n = 300,000); in the data active means max response mostly above about 13%, no sharp cut-off; inactive means mostly below about 14%; further: read at 38.3 µM for the half of the compounds with a filed dose; 0% is about no effect
# Pf growth 48h = inhibits P. falciparum growth in the first generation, 48 h | actives 5.9% (n = 310,000) | P. falciparum luciferase growth in erythrocytes, 48 h | Potency, µM (doses to about 28.7 µM), without a hit: at the top dose activity change, negative = inhibition, actives largely listed as inhibitors; further: potency means the concentration at half of the fitted maximal effect; on the % scale 0 is the no-effect control and ±100 the full control effect
#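 In quantitative HTS format, infected erythrocytes bearing luciferase-reporter parasites were treated for a single generation at 37 C. Luminescence after adding detection reagent served as the growth measure.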
# HCMV inh = inhibitors of human cytomegalovirus; HFF cells, HCMV-luciferase reporter, 72 h; active compounds read low; activity change, negative = inhibition, % at 57.5 µM; actives 4.5% (n = 410,000); in the data active means activity change below about -60%; inconclusive means no clear call, values can overlap the other calls; inactive means above about -39%; further: on the % scale 0 is the no-effect control and ±100 the full control effect
#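 Two-dose cell screen: HFF monolayers treated with compounds and infected with luciferase-expressing HCMV at 1 PFU/cell, 72 h at 37C, then lysed for luciferase measurement.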
# Shiga inhibitor = Shiga toxin inhibition; Vero cells, Shiga toxin protein synthesis inhibition reporter; inhibition, % at 38.7 µM; actives 9.2% (n = 290,000); AID 2315; in the data active means inhibition mostly above about 28%, no sharp cut-off; inactive means mostly below about 43%; further: 0% is about no effect
# * hit, by the source's call; ? = inconclusive; . = no result shown; + = active, no number; [ ] = remark or other dose. Compounds with a hit are over-represented: about 20% of the library has one in this group of screens. Unless noted, the call rests on the fitted dose curve; in most records, active means well fitted inhibition curve with a large enough effect; inconclusive means small, poorly fitted or top-dose-only effect, or another doubt; inactive means no such curve, though single readings can be large or run the other way.
SMILES,Pf growth 96h,Cycloheximide cs,Pf growth 48h,HCMV inh,Shiga inhibitor
O=C(c1ccccc1Cl)N1CCC(N2CCC(C(=O)N3CCCC3)CC2)CC1,?,24*,14%,-36,36
CCC(=O)c1cccc(-c2ccccc2)c1CC,.,.,.,-21,.
CC1=C(C(=O)OC2CCCCC2)C(c2ccc(C)o2)C2=C(CCCC2=O)N1 (centres undefined),?,5,.,-34,4
O=C(NCC(c1cccnc1)N1CCc2ccccc21)c1ccc(Cl)cc1 (centres undefined),.,.,.,-18,.
CCOC(=O)N1CCC(NC(=O)c2ccc3c(c2)sc2nc(-c4ccccc4)cn23)CC1,-20%,39*,1.3µM*,.,69*
CC(=O)OC1(C(C)=O)CCC2C3CC(C(F)(F)F)C4=CC(=O)CCC4(C)C3CCC21C (centres undefined),.,.,.,-29,.
CC(C)(C)c1ccc(/C=N/Nc2cccc(C(=O)O)c2)cc1,7%,104*,339%,160,+
COc1ccc(S(=O)(=O)Nc2ccc3c(c2)N(C(C)=O)CCC3)cc1OC,?,.,?,-3,.
CC1(c2nnc(Cc3ccccc3)o2)CC(c2ccccc2Br)=NO1 (centres undefined),33%,.,12%,0,.
Cc1onc(-c2ccccc2Cl)c1C(=O)Nc1nnc(-c2ccc(Br)cc2)s1,-13%,22*,-22%,-25,14
O=C(NCc1ccc2c(c1)OCO2)C1CCN(c2ccc(S(=O)(=O)N3CCCC3)cc2)CC1,68%,-1,10µM*,?,-10
CCCn1c(N)c(NCCN2CCOCC2)c(=O)[nH]c1=O,-31%[5.75 µM],-2,?,-1,17
Cc1cccc(C(=O)Nc2c(C(=O)N(C)C)cnn2-c2ccccc2)c1,46%,1,-25%,-6,-2
COc1cc(C)cc2oc(=O)c(CC(=O)NCCc3ccc(Cl)cc3)c(C)c12,.,.,.,8,.
CC(=O)Nc1ccc(CN(C)c2c(C)nc3ccc(C(=O)N(C)Cc4ccccc4)cn23)cc1,.,.,.,1,.
O=C(C(=O)N1CCN(C(=O)OCc2ccccc2)CC1)c1cccs1,.,.,.,-14,.
CCCC(=O)Nc1cccc(NC(=O)c2ccc3c(c2)OCCO3)c1,?,23*,47%,-36,64*
CCCCC(=O)Nc1ccc(NC(=O)c2ccc3c(c2)OCO3)cc1OC,?,13,50%,17,14
COc1ccc(C(=O)Nc2ccc3c(c2)Cc2ccccc2-3)cc1,47%,-3,-2%,-7,-6
O=C(Cn1nc2c(cc1=O)CCCC2)Nc1ccccc1C(F)(F)F,.,.,.,68,.
COc1ccc(NC(=S)Nc2ccccc2C(F)(F)F)cc1,31%,11,29%,3,9
CCN(C(=O)Cc1cccs1)c1nnc(-c2cccnc2)s1,3%,28*,30%,-17,48*
O=C(O)CC(c1cccc2ccccc12)n1cccc1 (centres undefined),11%,-2,42%,6,-17
Cc1ccc(C)c(NC(=O)CCCCCCCCCCC2COCCO2)c1 (centres undefined),13µM*,-8,-4%,?,-14
Cc1cccc(C(=O)Nc2ccc(Cl)cc2C(=O)c2ccccc2)c1,?,4,?,-40,-9
SMILES,Pf growth 96h,Cycloheximide cs,Pf growth 48h,HCMV inh,Shiga inhibitor
O=S(=O)(O)c1nc2ccccc2[nH]1,3%,-2,-1%,-24,4
O=C(Nc1nc2c(F)cc(F)cc2s1)c1ccc2c(c1)OCCO2,40%,.,225%,106,.
Cc1nc(SCc2ccccc2F)c2oc3ccccc3c2n1,8.3µM*,9,?,?,7
O=C(Cn1c(=O)n(Cc2ccc(C(=O)NCc3ccccc3Cl)cc2)c(=O)c2ccccc21)Nc1ccc(F)cc1,.,.,.,4,.
COc1ccc(-n2nc(C(=O)NCC(=O)N3CCN(c4ccccc4F)CC3)c3ccccc3c2=O)cc1OC,?,25*,?,32,22
O=C(Nc1ccc(Br)cc1)c1ccccc1Br,8%,55*,128%,36,90*
Cc1cc(C)c2c(N)c(C(=O)c3cccc(Cl)c3)sc2n1,?,-1,6%,-5,-5
O=C(NC1CCCCC1)c1ccc(CSc2nc3ccncc3n2Cc2ccccc2F)cc1,.,.,.,-19,.
C/C(=N\NC(=O)c1nnn(-c2nonc2N)c1CN(C)c1ccccc1)c1ccccc1O,?,-3,-10%,-100*,-6
COc1ccc(C2CC(c3ccc4ccccc4c3OC(C)=O)=NN2C(=O)/C=C/c2ccccc2)cc1 (centres undefined),?,1,12µM*,2,-3
Oc1ccc(CN2CCCc3ccccc32)c2cccnc12,12%,-2,13µM*,.,14
O=C(COc1ccc(Cl)cc1)NCc1nnc(SCC(=O)Nc2ccccc2)o1,?,12,.,11,2
CC(C)(C)C(=O)Nc1cccc(-c2nnc(-c3cccc(NC(=O)C(C)(C)C)c3)o2)c1,?,1,4.7µM*,?,10
Cc1cccc(NC(=O)CSc2nc3[nH]c(=O)cc(O)c3s2)c1,-27%,.,10%,-14,.
Cc1ccsc1C(=O)N1CCC1(C)C(=O)NCc1cccnc1 (centres undefined),.,.,.,55,.
Cc1cc(OCc2cccc(Cl)c2)c(C)cc1CN1CCOCC1,?,24*,76%,26,25
O=C(Nc1nc2ccccc2[nH]1)c1cccc(S(=O)(=O)N2CCOCC2)c1,37%,39*,33%,0,42*
CCN1CCN(S(=O)(=O)c2ccc(Cl)c(C(=O)Nc3ccc(OC(F)F)cc3)c2)CC1,?,1,11%,5,-6
NS(=O)(=O)c1ccc(CCNC(=O)c2cccc(S(=O)(=O)N3CCc4ccccc43)c2)cc1,.,.,.,-24,.
CC(c1ccco1)N(C(=O)COc1ccc(Cl)cc1)c1ccccn1 (centres undefined),-18%,39*,76%,?,135*
CCCn1c(N)c(C(=O)CSc2nc(N)cc(=O)[nH]2)c(=O)n(C)c1=O,4.7µM*,.,?,-19,.
Cc1ccc(C)c2nc3sc(C(=O)N4CCOCC4)c(N)c3cc12,16%,27*,2%,-39,58*
CCCCn1cc(S(=O)(=O)c2ccc(OC)cc2)c(=O)c2cc(F)c(N3CCCC3)cc21,.,.,.,-11,.
COc1nnc(-c2ccc(N3CCCCC3)c(NC(=O)C3CCCCC3)c2)c2ccccc12,.,-2,20%,-101*,-15
CCOc1cc(/C=N/Nc2nc(=O)[nH]nc2C)ccc1O,17%,43*,2.3µM*,-29,71*
SMILES,Pf growth 96h,Cycloheximide cs,Pf growth 48h,HCMV inh,Shiga inhibitor
CCN(CC)C(=O)Nc1ccc2c(c1)N(Cc1ccccc1)C(=O)c1ccccc1S2,.,.,.,-25,.
O=C(Nc1ccccc1)c1snc2c(=O)[nH]cnc12,-1%,16*,-4%,-10,18
O=C(CSc1nnc(CNC(=O)c2ccco2)o1)c1ccccc1,4.1µM*,-3,.,62,31
O=C(CSc1ccc(-c2ccncc2)nn1)c1ccccc1,33%,2,9%,0,23
Cn1c(SCC(=O)Nc2ccc3nc(SCC(=O)NC4CC4)sc3c2)nnc1-c1ccccc1,?,-2,?,?,5
CN1CCN(C2=Cc3ccc(Cl)cc3Sc3ccc(F)cc32)CC1,12µM*,-5,13µM*,22,-7
O=C(NCc1ccco1)c1ccc2nc([C@@H]3O[C@H](CO)[C@H](O)[C@H](O)[C@H]3O)[nH]c2c1,.,.,.,33,.
C=CCN(c1ccccc1OC)S(=O)(=O)c1cccc(C(=O)OCC(=O)c2c[nH]c3ccccc23)c1,4.7µM*,7,?,-35,1

# Assay outcomes deposited in PubChem by National Center for Advancing Translational Sciences (NCATS).
